Compounds with a hit are over-represented: about 2.2% of the library has one in this group of screens.
GC-B act – GC-B (human) receptor activation. P20594. HEK293-GC-B cells, CNP EC30, cGMP TR-FRET; 0% at EC30 CNP, 100% saturating CNP. activation, % at 10 µM. 0.11% of 370,000 active. AID 1920062;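 active means activation at 10 µM reaching about 35% in either raw or pattern-adjusted values, limit read from the data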
Rce1 inh – inhibitors of yeast Ras-converting enzyme | Q03530 | 0.27% of 290,000 active | yeast membranes, quenched prenylated peptide cleavage fluorescence | calls only;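 active means fall in fluorescence gain of 50% or more versus controls, with final raw signal at or below 3038400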;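 further: plate controls were neutral control wells for no effect and wells lacking membranes for full effect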
Target sequence (Q03530 whole entry, looked up): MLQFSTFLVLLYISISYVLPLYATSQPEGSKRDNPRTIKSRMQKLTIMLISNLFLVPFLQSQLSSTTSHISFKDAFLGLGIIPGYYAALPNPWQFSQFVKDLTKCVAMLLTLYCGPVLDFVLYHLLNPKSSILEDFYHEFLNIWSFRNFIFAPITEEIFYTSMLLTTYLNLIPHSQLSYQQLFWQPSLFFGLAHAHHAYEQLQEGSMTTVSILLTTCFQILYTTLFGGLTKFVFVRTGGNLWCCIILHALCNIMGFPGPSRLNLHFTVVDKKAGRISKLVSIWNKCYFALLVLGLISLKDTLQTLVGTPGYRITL
PLCb3 inh – PLC-beta3 (human) inhibition, primary screen. Q01970. Purified PLC-beta3, fluorogenic substrate, fluorescence. inhibition, % at 12.2 µM. 0.18% of 370,000 active; in the data active means inhibition above about 11%;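 further: 0% = median of compound wells on plate and 100% = full blocker control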
PLCg1 inh – inhibitors of human phospholipase C gamma1; inhibition, % at 12.2 µM; 0.84% of 370,000 active; AID 720700; purified PLC-gamma1, fluorogenic substrate, fluorescence; P19174; in the data active means inhibition above about 9.5%
PfM18AAP inh-1 – blocks P. falciparum M18 aspartyl aminopeptidase; 1.2% of 290,000 active; recombinant PfM18AAP, H-Glu-NHMec fluorogenic cleavage; inhibition, % at 7.35 µM;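 active means inhibition above the campaign mean inhibition over all tested compounds plus 3 SD, cut at about 28% in these data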;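 further: 0% = plate median of test compound wells and 100% = 2 mM ZnCl2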
GC-A act – GC-A (human) enzyme activation. P16066. HEK293 GC-A cells, cGMP TR-FRET, EC30 ANP; 0% at EC30 ANP, 100% saturating ANP. activation, % at 10 µM. 0.14% of 370,000 active. AID 1671463; in the data active means activation above about 40%
PfM18AAP inh-2 – confirmation of Plasmodium falciparum M18 aspartyl aminopeptidase inhibitors; shares compounds with PfM18AAP inh-1; recombinant PfM18AAP, H-Glu-NHMec fluorogenic cleavage; inhibition, % at 7.35 µM; 28% of 2,400 active; AID 2170;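 active means mean inhibition over replicate wells above the hit cutoff set for the earlier primary screen, cut at about 29% in these data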;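 further: 0% = median of test compound wells and 100% = 2 mM ZnCl2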
CTSL1 confirm – counter-screen for PFM18AAP inhibitors: confirmation of human cathepsin L inhibitors; shares compounds with PfM18AAP inh-1; purified cathepsin L1, Z-Leu-Arg-MCA fluorescence; inhibition, % at 5.96 µM; 2,400 tested, under 10 active; AID 2178;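 active means average inhibition across replicates above the hit cutoff set in the earlier primary screen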;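 further: 0% = median of test compound wells and 100% = Z-Phe-Ala-diazomethylketone 1 µM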
Starred values were filed as active, the others as inactive; i = inactive; · = not tested or not shown.

SMILES	GC-B act	Rce1 inh	PLCb3 inh	PLCg1 inh	PfM18AAP inh-1	GC-A act	PfM18AAP inh-2	CTSL1 confirm
CC[n+]1c(C)sc2cc(OC)ccc21	1	i	6	-1	37*	-3	-20	1
N#Cc1ccc(/C=C2\CC3(OC(=O)c4ccccc4)CCCN2C3)cc1 (stereo not drawn)	-9	·	-5	-3	·	-6	·	·
CC(C)(C)c1ccc(-c2nnc(SCC(=O)Nc3ccccc3-c3ccccc3)n2Cc2ccco2)cc1	10	·	1	0	·	-1	·	·
O=C(CN1CCN(c2ccccc2F)CC1)c1ccc(O)c(O)c1	-1	i	-6	4	60*	-1	37*	2
COc1ccc(S(=O)(=O)NNc2nc(C)cc(C)n2)cc1[N+](=O)[O-]	4	i	-1	3	62*	4	39*	-4
Cc1ccc(S(=O)(=O)N2CCOCC2)cc1NC(=O)CN1CCN(C)CC1	5	·	-5	1	·	-2	·	·
COc1ccc(/C=N/Nc2nn3cnnc3c3ccccc23)cc1	-18	i	-17	-4	38*	-3	-48	3
N=c1c(C(=O)NCc2ccco2)cc2c(=O)n3ccccc3nc2n1C1CCCC1	2	i	i	i	36*	11	-31	0
O=C(CSc1nc(-c2ccccc2)ns1)NCC1CCCO1 (stereo not drawn)	-1	i	-5	2	35*	2	-21	2
CC(=O)C1=C(c2ccccc2)NC(=S)NC1c1ccc(O)c(O)c1 (stereo not drawn)	7	i	-2	1	74*	4	68*	5
Nc1ncn(C(=O)c2ccco2)n1	2	i	4	6	45*	2	51*	1
COC(=O)C1=C(C)N(Cc2ccccc2C(F)(F)F)C(=NCc2ccc3c(c2)OCO3)NC1c1cccc(F)c1 (stereo not drawn)	-22	·	1	1	·	-19	·	·
Cc1ncc([N+](=O)[O-])n1CCOC(=O)NC(NCc1ccccc1)C(Cl)(Cl)Cl (stereo not drawn)	-13	i	1	3	1	-6	·	·
O=C(CSc1nnnn1-c1ccc(F)cc1)c1ccc(O)c(O)c1	-2	i	-3	0	47*	4	28*	-5
NNC(=O)c1c(O)c2cccc3c2n(c1=O)CCC3	5	i	-5	-2	34*	4	-4	2
Cc1cc(C)nc(SCC(=O)NNC(=O)c2ccccc2C)n1	5	i	-7	-2	1	-1	·	·
Oc1ccc2c(c1)C1CCCC1(N1CCOCC1)O2 (stereo not drawn)	-3	i	-18	-9	36*	4	-17	-4
Nc1c(C(=O)Nc2ccc(F)cc2)sc(=S)n1-c1ccccc1F	-2	i	-2	4	48*	3	-6	0
O=C(NCc1ccco1)C1CCCN(c2ncccn2)C1 (stereo not drawn)	10	·	-9	-9	·	2	·	·
COc1ccc(Cl)cc1NC(=O)Nn1cnnc1	6	i	3	1	81*	1	74*	2
O=C(CCc1cccc(Cl)c1)NC1CCCN(Cc2ccccc2F)C1 (stereo not drawn)	-8	i	-4	4	1	-6	·	·
COC(=O)[C@]12C[C@H](CC(=O)N3CCCC3)C(=O)N(CCC3=CCCCC3)C1=C[C@H](COCc1ccccc1)O[C@@H]2C	4	·	0	1	·	3	·	·
O=C(CSc1nnnn1-c1ccccc1)NCC1(N2CCOCC2)CCCCC1	0	·	-1	-4	·	2	·	·
COc1ccc(C(=O)NCC2CCN(C(=O)C(=O)c3cccs3)CC2)c(OC)c1	-1	·	-1	1	·	-4	·	·
FC(F)(F)c1cc(CCN2CCNC[C@@H]2c2ccccc2)cc(C(F)(F)F)c1	-9	·	-5	-4	·	-5	·	·
Cc1cc(N/N=C/c2ccc(O)cc2O)nc(-n2nc(C)cc2C)n1	2	i	-44	-36	51*	1	33*	1
O=C1CCC[C@H]2Cc3nc4ccccc4cc3C[C@]23CCCN13	-1	·	-5	-3	·	-1	·	·

Screening data: PubChem, several laboratories
